Data taken from PubChem BioAssay (Tox21).
Records with an inconclusive call do not appear. Calls of active or inactive are those of the source. Unless noted, calls come from the whole dose curve; as a rule, active = well fitted curve in the direction sought with a large enough effect in the repeat runs; inconclusive = weak or mixed curves; inactive = no such curve, though single readings can be large; an effect the other way counts as inactive or inconclusive.

Legend:
[1] = qHTS assay to identify small molecule antagonists of the vitamin D receptor (VDR) signaling pathway - cell viability counter screen (AID 743225); note: % is set by controls: 0 for no effect and ±100 for the full control effect; nearly all actives have a fitted effect of over 50% in size
In short: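 In this counter screen, VDR-bla HEK 293T cells receive test compound plus 3 nM final calcitriol for 16 h at 37C. Room-temperature steps of 2 h with the beta-lactamase substrate, then 30 min with CellTiter-Glo, precede the luminescence read.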

[2] = qHTS assay to identify small molecule agonists of the NFkB signaling pathway (AID 1159509; active = well fitted curve in the direction sought with a large enough effect in the signal ratio in the repeat runs, not every such curve was filed as active; the % refers to the signal ratio; note: series mostly up to about 61 µM; % is set by controls: 0 for no effect and ±100 for the full control effect)
In short: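 NFkB-bla ME-180 cells with a beta-lactamase reporter under an NF-kB response element were plated overnight, treated with compounds in DMSO for 5 hr at 37 C, then loaded with FRET substrate for 1.5 hr at room temperature.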

[3] = qHTS assay to identify small molecule agonists of the NFkB signaling pathway - cell viability counter screen (AID 1159515; calls by dose curve; note: series mostly up to about 61 µM; % is set by controls: 0 for no effect and ±100 for the full control effect; nearly all actives have a fitted effect of over 55% in size)
In short: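 Using the same wells as the NFkB reporter read, ME-180 NFkB-bla cells given compounds for 5 hr were assessed for viability via CellTiter-Glo, with luminescence taken after a 30 min room-temperature incubation.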

[4] = qHTS assay to identify small molecule agonists of the endoplasmic reticulum stress response signaling pathway (AID 1159516; active = well fitted activation curve with a large enough effect in the signal ratio in the repeat runs, not every such curve was filed as active; the % refers to the signal ratio; note: % is set by controls: 0 for no effect and ±100 for the full control effect)
In short: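 An ESRE-bla HeLa cell assay: compounds were pin-transferred from DMSO onto overnight-plated cells and left 5 hr at 37 C. Substrate was then loaded for 2 hr at room temperature before reading fluorescence at 460 nm and 530 nm.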

[5] = qHTS assay to identify small molecule agonists of the endoplasmic reticulum stress response signaling pathway - cell viability counter screen (AID 1159517; calls by dose curve;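 note: HeLa cells carrying an ER stress response element beta-lactamase reporter; series mostly up to about 61 µM; % is set by controls: 0 for no effect and ±100 for the full control effect; nearly all actives have a fitted effect of over 50% in size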)
In short: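 Luminescence readout: CellTiter-Glo, 30 min RT, same wells as the ESRE-bla reporter read. HeLa ESRE-bla, 1,500 cells/well, o/n 37 C; cpd 5 hr 37 C/5% CO2.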

[6] = qHTS assay to identify small molecule antagonists of the retinoid-related orphan receptor gamma (ROR-gamma) signaling pathway - cell viability counter screen (AID 1159520); note: % is set by controls: 0 for no effect and ±100 for the full control effect; nearly all actives have a fitted effect of over 50% in size
In short: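 Tet-on ROR gamma CHO cells (1,000/well) were plated 4 hr, given compounds in DMSO for 2 hr at 37 C, then induced with 1 uM final doxycycline for 16 hr. Viability was read as ATP by CellTiter-Glo luminescence after 30 min.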

[7] = molecular target: Nuclear receptor ROR-gamma (Homo sapiens) (UniProt P51449); test: qHTS assay to identify small molecule antagonists of the retinoid-related orphan receptor gamma (ROR-gamma) signaling pathway (AID 1159521;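 note: CHO cells with doxycycline inducible ROR-gamma driving an RORE luciferase reporter; top concentration of the series differs between compounds; % is set by controls: 0 for no effect and ±100 for the full control effect; nearly all actives have a fitted effect of over 50% in size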)
In short: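 Screening format: cell-based luciferase reporter in CHO cells with doxycycline-inducible RORγ. Compound pre-exposure lasts 2 h, doxycycline is 1 uM final, induction runs 16 h at 37 C, and ONE-Glo luminescence is read.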

[8] = qHTS assay to identify small molecule agonists of the AP-1 signaling pathway - cell viability counter screen (AID 1159525; calls by dose curve; note: nearly all actives have a fitted effect of over 55% in size)
In short: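 ME-180 AP-1-bla, 2500 cells/well, Opti-MEM + 0.5% dialyzed FBS; overnight 37 °C; cpd 15-pt titration, 5 h 37 °C; CellTiter-Glo 30 min RT; luminescence read; normalised to TOAB and DMSO controls.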

[9] = qHTS assay to identify small molecule agonists of the AP-1 signaling pathway (AID 1159526; calls by dose curve; note: % is set by controls: 0 for no effect and ±100 for the full control effect)
[10] = molecular target: Retinoic acid receptor RXR-alpha (Homo sapiens) (UniProt P19793); test: qHTS assay to identify small molecule agonists of the RXR signaling pathway (AID 1159527; calls by dose curve; note: % is set by controls: 0 for no effect and ±100 for the full control effect; nearly all actives have a fitted effect of over 35% in size)
Sequence of Retinoic acid receptor RXR-alpha (Homo sapiens) (P19793 whole entry, looked up): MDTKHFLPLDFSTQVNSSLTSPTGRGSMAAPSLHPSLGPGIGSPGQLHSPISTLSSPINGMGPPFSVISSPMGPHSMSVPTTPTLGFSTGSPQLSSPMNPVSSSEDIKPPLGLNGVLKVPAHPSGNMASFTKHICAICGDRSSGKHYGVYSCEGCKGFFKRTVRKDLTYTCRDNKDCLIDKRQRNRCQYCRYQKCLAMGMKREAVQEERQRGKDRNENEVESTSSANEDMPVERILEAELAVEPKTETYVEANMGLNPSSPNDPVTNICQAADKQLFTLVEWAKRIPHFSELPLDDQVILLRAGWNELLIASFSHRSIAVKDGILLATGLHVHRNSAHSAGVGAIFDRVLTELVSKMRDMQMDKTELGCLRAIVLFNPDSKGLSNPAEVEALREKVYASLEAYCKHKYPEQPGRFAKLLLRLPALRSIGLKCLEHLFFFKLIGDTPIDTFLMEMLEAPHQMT
In short: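 Fluorescence ratio readout (460 vs 530 nm) from GeneBLAzer RXR-alpha HEK 293T cells after 16 hr compound treatment; cells seeded 5 hr beforehand in low-serum, charcoal-stripped medium.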

[11] = qHTS assay to identify small molecule agonists of the RXR signaling pathway - cell viability counter screen (AID 1159529)
In short: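 Viability read-out for the RXR-alpha agonist qHTS: luminescent CellTiter-Glo signal after 30 min at RT. HEK 293T bla reporter cells, 2% charcoal-stripped FBS, 16 hr compound incubation; tetraoctyl ammonium bromide as cytotoxic control.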

[12] = qHTS assay to identify small molecule antagonists of the retinoid acid receptor (RAR) signaling pathway - cell viability counter screen (AID 1159551); note: % is set by controls: 0 for no effect and ±100 for the full control effect; nearly all actives have a fitted effect of over 35% in size
In short: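 Retinol-stimulated (1 uM final) C3RL4 cells, compound 6 h, 37 C; readout CellTiter-Glo luminescence (ATP) after 30 min RT incubation.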

[13] = qHTS assay to identify small molecule antagonists of the estrogen related receptor (ERR) signaling pathway from Tox21 library - cell viability counter screen (AID 1224834); note: % is set by controls: 0 for no effect and ±100 for the full control effect; nearly all actives have a fitted effect of over 30% in size
In short: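 After 17.5 h of compound exposure at 37 C, ERR cells are incubated with CellTiter-Fluor for 30 min and fluorescence intensity serves as the viability measure.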

N#CCCC#N
inactive: outcome [1] | outcome [2] | outcome [3] | outcome [4] | Potency [5] | Potency [6] | Potency [7] | Potency [8] | outcome [9] | Potency [10] | Potency [11] | Potency [12] | Potency [13]

ClC(Cl)(Cl)C(Cl)(Cl)Cl
inactive: outcome [2] | outcome [3] | outcome [4] | Potency [5] | Potency [6] | Potency [7] | Potency [8] | outcome [9] | Potency [10] | Potency [11] | Potency [12] | Potency [13]

COc1cc(OC)nc(NC(=O)NS(=O)(=O)c2ncccc2OCC(F)(F)F)n1
inactive: outcome [1] | outcome [2] | outcome [3] | outcome [4] | Potency [5] | Potency [6] | Potency [7] | Potency [8] | outcome [9] | Potency [10] | Potency [11] | Potency [12] | Potency [13]

CC(C)NCC(O)c1ccc(N)c(C#N)c1 (configuration not stated)
inactive: outcome [1] | outcome [2] | outcome [3] | outcome [4] | Potency [5] | Potency [6] | Potency [7] | Potency [8] | outcome [9] | Potency [10] | Potency [12] | Potency [13]

CCCCP(CCCC)CCCC
inactive: outcome [1] | outcome [2] | outcome [3] | outcome [4] | Potency [5] | Potency [6] | Potency [7] | Potency [8] | outcome [9] | Potency [10] | Potency [11] | Potency [12] | Potency [13]

N#Cc1c(Cl)cccc1Cl
inactive: outcome [1] | outcome [2] | outcome [3] | outcome [4] | Potency [5] | Potency [6] | Potency [7] | Potency [8] | outcome [9] | Potency [10] | Potency [12] | Potency [13]

CCCCCCI
inactive: outcome [1] | outcome [2] | outcome [3] | outcome [4] | Potency [5] | Potency [6] | Potency [7] | Potency [8] | outcome [9] | Potency [10] | Potency [11] | Potency [12] | Potency [13]

O=C(CCCN1CCC(n2c(=O)[nH]c3ccccc32)CC1)c1ccc(F)cc1
inactive: outcome [1] | outcome [2] | outcome [3] | outcome [4] | Potency [5] | Potency [6] | Potency [7] | Potency [8] | outcome [9] | Potency [10] | Potency [11] | Potency [12]

COC(=O)C(c1ccccc1)C1CCCCN1 (configuration not stated)
inactive: outcome [1] | outcome [2] | outcome [3] | outcome [4] | Potency [5] | Potency [6] | Potency [7] | Potency [8] | outcome [9] | Potency [10] | Potency [11] | Potency [12] | Potency [13]

CCSC(=O)N(CC)C1CCCCC1
inactive: outcome [1] | outcome [2] | outcome [3] | outcome [4] | Potency [5] | Potency [6] | Potency [7] | Potency [8] | outcome [9] | Potency [10] | Potency [11] | Potency [12] | Potency [13]

Cc1ncc2n1-c1ccc(Cl)cc1C(c1ccccc1F)=NC2
inactive: outcome [1] | outcome [2] | outcome [3] | outcome [4] | Potency [5] | Potency [6] | Potency [7] | Potency [8] | outcome [9] | Potency [10] | Potency [11] | Potency [12] | Potency [13]

CN(C)CCc1ccc(O)cc1
inactive: outcome [1] | outcome [2] | outcome [3] | outcome [4] | Potency [5] | Potency [6] | Potency [7] | Potency [8] | outcome [9] | Potency [10] | Potency [11] | Potency [12] | Potency [13]

COc1ccc2c(c1OC)CN1CCc3cc4c(cc3C1C2)OCO4 (configuration not stated)
inactive: outcome [2] | outcome [3] | outcome [4] | Potency [5] | Potency [6] | Potency [7] | Potency [8] | outcome [9] | Potency [11] | Potency [12]

CCC(C)n1c(=O)[nH]c(C)c(Br)c1=O (configuration not stated)
inactive: outcome [1] | outcome [2] | outcome [3] | outcome [4] | Potency [5] | Potency [6] | Potency [7] | Potency [8] | outcome [9] | Potency [10] | Potency [11] | Potency [12] | Potency [13]

Cc1cccc(C#N)c1
inactive: outcome [2] | outcome [3] | outcome [4] | Potency [5] | Potency [6] | Potency [7] | Potency [8] | outcome [9] | Potency [10] | Potency [11] | Potency [12] | Potency [13]

OCCSCSCCO
inactive: outcome [1] | outcome [2] | outcome [3] | outcome [4] | Potency [5] | Potency [6] | Potency [7] | Potency [8] | outcome [9] | Potency [10] | Potency [11] | Potency [12] | Potency [13]

CC1=C(C(=O)O)N2C(=O)[C@@H](N)[C@H]2SC1
inactive: outcome [1] | outcome [2] | outcome [3] | outcome [4] | Potency [5] | activity, negative = cytotoxicity [6] 0.102% [at 19 µM] | activity change, negative = inhibition [7] 27.3% [at 19 µM] | viability change, negative = cytotoxic [8] 19.2% [at 15.8 µM] | activation [9] -1.04% [at 15.8 µM] | activation [10] 0.217% [at 15.8 µM] | activity change, negative = cytotoxicity [11] 1.45% [at 15.8 µM] | activity change, negative = cytotoxicity [12] -0.0172% [at 19 µM] | viability change, negative = cytotoxic [13] 3.67% [at 19 µM]

O=C(O)c1ccc2[nH]cc(CCCCN3CC=C(c4ccccc4)CC3)c2c1
inactive: outcome [1] | outcome [2] | outcome [3] | outcome [4] | Potency [5] | Potency [6] | Potency [7] | Potency [8] | outcome [9] | Potency [10] | Potency [11] | Potency [12] | Potency [13]

CCC(=O)c1ccccc1
inactive: outcome [1] | outcome [2] | outcome [3] | outcome [4] | Potency [5] | Potency [6] | Potency [7] | Potency [8] | outcome [9] | Potency [10] | Potency [11] | Potency [12] | Potency [13]

COc1cc(OC)nc(NC(=O)NS(=O)(=O)c2ncccc2C(=O)N(C)C)n1
inactive: outcome [1] | outcome [2] | outcome [3] | outcome [4] | Potency [5] | Potency [6] | Potency [7] | Potency [8] | outcome [9] | Potency [10] | Potency [12] | Potency [13]

CSc1nc(N=[N+]=[N-])nc(NC(C)C)n1
inactive: outcome [1] | outcome [2] | outcome [3] | outcome [4] | Potency [5] | Potency [6] | Potency [7] | Potency [8] | outcome [9] | Potency [10] | Potency [12]
